Experimental data reported in ChEMBL document CHEMBL1157539, “Thousands of chemical starting points for antimalarial lead identification” (Nature, 2010).
Several values for one entry are separate records, joined by “and”; a condition that tells them apart may be missing. Equal entries are not always repeated.

How the values were obtained:
Format in all cases: functional
Plasmodium falciparum [1] = assay: GSK_TCMDC: Inhibition of Plasmodium falciparum 3D7 in whole red blood cells, using parasite LDH activity as an index of growth. Test compounds present at 2uM
Plasmodium falciparum [2] = assay: GSK_TCMDC: Inhibition of Plasmodium falciparum Dd2 in whole red blood cells, using parasite LDH activity as an index of growth. Test compounds present at 2uM
HepG2 = assay: GSK_TCMDC: Percent inhibition of human HepG2 cell line. Test compounds present at 10uM.

| SMILES | Inhibition (Plasmodium falciparum [1]) | Inhibition (Plasmodium falciparum [2]) | Inhibition (HepG2) |
| --- | --- | --- | --- |
| COC(=O)c1ccc(CC(C)NCC(O)c2ccc(F)c(Cl)c2)cc1.Cl (stereo not drawn) | 98% | 78% | 0% |
| C/C=C1\CN2CC[C@H]1C[C@@H]2[C@@H](O)c1ccnc2ccc(O)cc12 | 98% | 0% | 0% |
| COc1ccc(C(=O)c2ccc3[nH]cc(C4=CCN(C)CC4)c3c2)cc1 | 88% | 55% |  |
| CN1CC[C@H](N(Cc2ccccc2F)c2ccc(C#N)c(Cl)c2)C1 | 88% | 68% | 18% |
| C#CCOc1ccc(CC(C)NCC(O)c2cccc(C(F)(F)F)c2)cc1 (stereo not drawn) | 93% and 90% | 84% and 74% |  |
| O=C(Nc1cc(C(F)(F)F)cc(C(F)(F)F)c1)NC1CCC(CN2CCC(c3c[nH]c4ccccc34)CC2)CC1 (stereo not drawn) | 97% and 100% | 98% and 72% |  |
| CC(Cc1ccc(SCCSc2ccccc2)cc1)NCC(O)c1cccc(Cl)c1 (stereo not drawn) | 98% | 96% | 4% |
| CC1=C(C(=O)NC2CCC(CN3CCC(c4c[nH]c5ccccc45)CC3)CC2)Cc2ccccc21 (stereo not drawn) | 97% and 99% | 15% and 24% | 41% and 37% |
| CN1CC=C(c2c[nH]c3ccc(C(=O)c4nccs4)cc23)CC1 | 89% | 73% |  |
| CCCc1cc(O)c2c3c(c(=O)oc2c1)CN(C)CC3 | 98% | 50% | 12% |
| CN1C2CCC1c1cc(NC(=O)c3cc(-c4ccc(Cl)cc4)cs3)ccc12.O=C(O)C(F)(F)F (stereo not drawn) | 90% | 35% | 62% |
| CCC(C)CN1CCC(N(C)c2cc(NC(=O)c3cccc(C)c3)ccn2)CC1.O=C(O)C(F)(F)F (stereo not drawn) | 93% | 14% | 1% |
| COc1cc2c(c(OC)c1OC)C[C@H]1c3c(cc4c(c3-2)OCO4)CCN1C | 84% | 30% | 7% |
| FC(F)(F)c1cccc(N2CCC(CN3CCC(c4c[nH]c5ccccc45)CC3)CC2)n1.O=C(O)C(F)(F)F | 84% | 10% | 41% |
| CCC1=C[C@@H]2CN(C1)Cc1c([nH]c3ccccc13)[C@@](C(=O)OC)(c1cc3c(cc1OC)N(C)[C@H]1[C@@](O)(C(=O)OC)[C@H](O)[C@]4(CC)C=CCN5CC[C@]31[C@@H]54)C2.O=S(=O)(O)O | 98% | 99% |  |
| CC[C@H]1CN2CC[C@H]1C[C@H]2[C@H](O)c1cc(N2CCCC2)nc2ccc(OC)cc12 | 98% | 100% | 0% |
| O=C(/C=C/c1ccc(Cl)c(Cl)c1)NC1CCC(CN2CCC(c3c[nH]c4cc(C(F)(F)F)ccc34)CC2)CC1 (stereo not drawn) | 100% and 98% | 38% and 85% |  |
| CC[C@H]1CN2CC[C@@H]1C[C@H]2[C@H](O)c1cc(-c2ccc(F)cc2)nc2ccc(O)cc12.Cl | 99% | 99% | 25% |
| O=C(Cc1c(-c2ccccc2)[nH]c2ccccc12)NC1CCC(CN2CCC(c3c[nH]c4ccccc34)CC2)CC1 (stereo not drawn) | 100% | 75% | 31% |
| Cc1ccc(CC(C)NCC(O)c2cccc(C(F)(F)F)c2)cc1.O=C(O)/C=C/C(=O)O (stereo not drawn) | 100% | 54% | 5% |
| O=c1n[n+](C2CCCCC2)[n-]o1 | 91% | 82% | 0% |
| CC(C)NC(=O)Cn1cc(C2CCN(CC3CCN(C(=O)/C=C/c4ccc(Cl)c(Cl)c4)CC3)CC2)c2ccccc21.O=C(O)C(F)(F)F | 97% | 55% | 31% |
| O=C(C=Cc1ccc(-c2ccccc2)cc1)NC1CCC(CN2CCC(c3c[nH]c4ccccc34)CC2)CC1 (stereo not drawn) | 100% | 85% and 98% | 97% and 43% |
| N=C(N)NC(=O)Nc1ccc([N+](=O)[O-])c(Cl)c1 | 90% | 12% |  |
| Cc1[nH]c2ccccc2c1C1=CCN(CCCCCNC(=O)/C=C/c2ccc(Cl)c(Cl)c2)CC1 | 97% | 89% | 28% |
| CC1(C)CCCN(C(=O)Cc2ccc3c(c2)CCCC3)C1CN1CC=CC1.Cl (stereo not drawn) | 98% | 1% | 0% |
| CN1CC(c2ccc(Cl)c(Cl)c2)OC1=N.I (stereo not drawn) | 99% | 3% |  |
